Inconclusive results are not listed. Activity calls are given as the source filed them. Calls follow the shape of the dose curve; as a rule, active = well fitted inhibition curve with a large enough effect in the main read-out, with a control signal flat; inconclusive = small, poorly fitted or top-dose-only effect, or a change in a side signal; inactive = flat fitted curve, though single readings scatter.
Molecular target: Neuropeptide S receptor (Homo sapiens) (UniProt Q6W5P4)
Assay: Confirmation Concentration-Response Assay for Antagonists of the Neuropeptide S Receptor: cAMP Signal Transduction;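 as to activity change, negative = inhibition: 0% = DMSO with NPS and full inhibition = wells lacking NPS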
Settings: CHO-NPSR cells, cAMP TR-FRET, antagonist mode; series mostly up to 22.3 µM; activity change, negative = inhibition: at the top concentration
Source text: NIH Chemical Genomics Center [NCGC] NIH Molecular Libraries Probe Production centers Network [MLPCN] MLPCN Grant: X01-DA026210-01 Assay Submitter (PI): Heilig, Markus Alexander NCGC Assay Overview: Neuropeptide S receptor (NPSR), previously known as GPR154, is a recently de-orphanized G protein coupled receptor. Its endogenous ligand is the 20 amino acids peptide Neuropeptide S (NPS). […] NPS and its receptor are found in various tissues. Specifically they are highly expressed in brain areas that have been implicated in modulation of arousal, stress and anxiety. Central administration of NPS in mice produces an unusual profile of activity by inducing wakefulness and arousal, while at the same time suppressing anxiety. Therefore, NPSR may represent a novel drug target for the treatment of sleep and anxiety disorders. To identify NPSR antagonists, we developed a cell-based cAMP assay. NPS can stimulate the production of cAMP in Chinese hamster ovary cells stably expressing NPS receptor. This change in intracellular cAMP level can be detected by a homogeneous LANCE cAMP assay based on the TR-FRET (time resolved fluorescence resonance energy transfer) between a europium-labeled cAMP tracer complex and a cAMP-specific antibody labeled with Alexa Fluor 647. The europium-labeled cAMP tracer complex is formed by the tight interaction between Biotin-cAMP (b-cAMP) and streptavidin labeled with Europium-W8044 chelate (Eu-SA). Light pulse at 320 nm excites the europium of the cAMP tracer and the energy emitted is transferred to the Alexa molecule bound to the cAMP antibody, generating a TR-FRET signal at 665 nm. Residual energy from the europium will produce a light at 620 nm. The native unlabeled cAMP from cell lysates competes with the europium-cAMP tracer for antibody binding and reversely reduces the emission signal of Alexa by interrupting FRET between the two labeled molecules. Both emission signals from the FRET donor (620 nm) and the acceptor (665 nm) can be detected by a plate reader in the TRF mode. Expression of result in fluorescence ratio (665 nm/620 nm) helps to normalize differences due to cell density and reagent dispensing. This assay was successfully optimized to a 1536-well plate format. Select compounds from the primary screen (AID 1461) were chosen for confirmation based on potency, efficacy, SAR, and activity across other assays in PubChem and at NCGC. Other compounds are analogs of active compounds from the primary sceen.
NCGC Assay Protocol Summary: A Chinese hamster ovary (CHO) cell line stably expressing the NPS receptor (CHO-NPSR) was obtained from Dr. Heilig lab at NIAAA and maintained in F-12 Kaighn's media (Invitrogen, Carlsbad, CA, 21127) supplemented with 10 % FBS, 100 units/ml penicillin, 100 ug/ml streptomycin and 250 ug/ml geneticin at 37C, 5% CO2 in a humidified atmosphere. Before the assay, aliquots of cells were frozen and stored at -135C. The assay was performed in 1536-well format. Data are reported for both the ratio of the two emission wavelengths, and also for the component 'donor' channel, Em2=620. […] IC50 values were determined from concentration-response data modeled with the standard Hill equation. NPS 1536-well assay protocol: (1) Fresh or frozen CHO-NPSR cells were suspended in F-12 Kaighn's media supplemented with 10 % FBS, 100 units/ml penicillin and 100 ug/ml streptomycin. Cells were plated at 4 ul/well (1200 cells) to white, tissue culture treated 1536-well plates, and then cultured at 37C, 5 % CO2 for 16 to 30 hours. (2) Add 23 nl/well of compound in DMSO solution. The final titration for each compound was between 0.6 nM and 46 uM. (3) Add 1 ul of stimulation reagent (1X HBSS buffer, 5 mM HEPES, 0.1% BSA, 500 uM RO-201724 (Sigma-Aldrich, B8279), 1.5% Alexa 647-labeled anti-cAMP antibody (from Perkin Elmer), 100 nM NPS) (4) Incubation at 37C, 5 % CO2 for 60 min. (5) Add 1 ul/well detection reagent. […]
Potency is read from the fitted curve at half-maximal effect.

Chain of Neuropeptide S receptor (Homo sapiens) (Q6W5P4 whole entry, looked up): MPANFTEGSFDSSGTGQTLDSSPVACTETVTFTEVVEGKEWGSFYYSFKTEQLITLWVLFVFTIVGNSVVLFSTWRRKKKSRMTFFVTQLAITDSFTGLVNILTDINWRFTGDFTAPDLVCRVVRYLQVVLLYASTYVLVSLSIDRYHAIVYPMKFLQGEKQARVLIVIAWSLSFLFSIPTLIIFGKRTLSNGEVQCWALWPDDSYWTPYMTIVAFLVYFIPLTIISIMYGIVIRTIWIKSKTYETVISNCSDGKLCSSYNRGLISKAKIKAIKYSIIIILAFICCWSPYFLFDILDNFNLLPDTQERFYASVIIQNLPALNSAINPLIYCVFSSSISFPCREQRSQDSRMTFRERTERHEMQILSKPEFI

Activity change, negative = inhibition, inactive:
Cc1cccnc1NC(=O)c1c(O)c2cccc3c2n(c1=O)CCC3 -5.87%
O=C(N1CCOCC1)C1(c2ccc(Cl)cc2)CCCC1 19.5%
CN(C)C(=O)Oc1cccc([N+](C)(C)C)c1 -5.44%
NC(=O)c1ccsc1NC(=O)c1ccc(S(=O)(=O)N2CCCC2)cc1 -20.8%
Cc1ccc(Nc2cc(C)nn2-c2nc(C)cc(C)n2)cc1 -9.37%
C=CC1(C)CC(=O)C2(O)C(C)(O1)C(OC(C)=O)C(O)C1C(C)(C)CCC(O)C12C (stereo not given) 6.07% [at 0.188 µM]
CCCCOc1ccc(OCCCN2CCOCC2)cc1 -6.85%
CC(=O)c1c(C(C)=O)c(C)n(NC(=O)c2cccnc2)c1C 0.909%
O=C1Nc2ccc(S(=O)(=O)N3CCCC3C(=O)O)c3cccc1c23 (stereo not given) -13.2%
O=[N+]([O-])c1ccc(-c2nc(C(Cl)Cl)c3ccccc3n2)cc1 -10.6%
CCO[C@@H]1OC(C(=O)NCc2nc3ccccc3[nH]2)=C[C@H](c2ccc(C(F)(F)F)cc2)[C@H]1CCCO -6.49%
Cc1ccc(-n2ncc3c(NCc4ccc5c(c4)OCO5)ncnc32)c(C)c1 -21.2%
CCCCCN1C=CC=C/C1=C\C=C(C#N)C#N -10.9%
CCOC(=O)c1cnc(Nc2nc3ccccc3o2)nc1CSC(=S)N(CC)CC -11.7%
Cc1cc(C)n(-c2nc(NC(C)C)nc(NC(C)C)n2)n1 -3.58%
C(=N\Nc1nc(-c2ccccn2)nc2ccccc12)/c1ccccc1 -13%
Cn1c(C(=O)NCCN2CCc3ccccc3C2)cc2c(=O)[nH]c3ccccc3c21 3.7%
COCCCn1cnc2c(c1=O)c1nc3ccccc3nc1n2CCc1ccccc1 9.86%
O=C(CSC1=NCCS1)Nc1ccnc2ccccc12 -13.8%
CCN(CC)S(=O)(=O)c1ccc2c(c1)nc(SC(C)C(N)=O)n2-c1ccc(OC)cc1 (stereo not given) -17.6%
N#Cc1cnn(-c2ncnc3sc4c(c23)CCCC4)c1N -16.9%
Cc1ccc(NC(=S)NNC(C)(C)C)cc1 -2.61%
CN(C)c1nc(=Nc2cccc(Cl)c2)ss1 -8.2%
NC(=S)N/N=C/c1ncc(C(F)(F)F)cc1Cl -8.43%
S=C(Nc1ccccn1)c1ccccn1 1.64%
CCOC(=O)c1cnc(-n2nc(C)cc2C)nc1NC1CCCC1 -9.26%
CC1=C/C(=N\NC(=S)Nc2cccnc2)CC(C)(C)C1 -12.3%

Potency, active:
COc1ccc(N=C2S/C(=C\c3ccc(N4CCOCC4)o3)C(=O)N2CCc2c[nH]c3ccccc23)cc1 2.24 µM
O=C(Nc1cc(=O)[nH]c2nc(-c3ccc(Cl)cc3)nn12)c1ccccc1 3.98 µM
O=C1OC(c2ccccc2)(c2ccccc2)N2CCN(C(=O)NCc3ccc(F)cc3)CC12 (stereo not given) 0.0251 µM
N=C1c2ccccc2CN1c1ccc(N2CCOCC2)c(S(=O)(=O)Nc2ccc(Cl)cc2)c1 4.47 µM
COc1ccc(NC(=O)/C(Cl)=C(/Cl)S(=O)Cc2ccc(C)cc2)cn1 (stereo not given) 2.24 µM
COc1cccc(N2CCN(c3ncnc4c3[nH]c3ccc(F)cc34)CC2C)c1 (stereo not given) 5.62 µM
CCOC(=O)CCC(=O)Nc1ncnc2c1C(c1ccccc1)c1c(ccc3ccccc13)O2 (stereo not given) 2 µM
CC(=O)c1sc(N/N=C\c2ccccc2O)nc1C 7.08 µM
N=c1c2c(ncn1-c1ccccc1)Oc1ccc3ccccc3c1C2c1ccc2c(c1)OCO2 (stereo not given) 2.51 µM
N=c1c2c(ccn1Cc1ccccc1)Oc1ccc3ccccc3c1C2c1ccccc1 (stereo not given) 2 µM
O=C(c1ccccc1)N(C(=O)c1ccccc1)c1ncnc2c1C(c1ccccc1)c1c(ccc3ccccc13)O2 (stereo not given) 3.16 µM
O=C(CCc1ccccc1)Nc1ncnc2c1C(c1ccccc1)c1c(ccc3ccccc13)O2 (stereo not given) 3.55 µM
COc1cc(/C=C2\SC(c3ccc(C)cc3)=NC2=O)cc(OC)c1O 10 µM

Reference: PubChem BioAssay AID1491 (National Center for Advancing Translational Sciences (NCATS), 2009)
